# Test results as given in the supplement of paper PMC9262897, “Low-cost anti-mycobacterial drug discovery using engineered E. coli” (Nature Communications, 2022).
# Structures can show the parent of a compound that is named as a salt. ± gives the standard deviation of the averaged measurements.
# Columns and labels:
# Assay in all cases: growth (OD600 after 10 h); higher = more growth (less inhibition)
# [1] = tested on: E. coli TESEC Alr+ wild-type control; settings: compound 0.1 mM; raw OD600 reference: median of DMSO wells 0.241, cell-free background 0.041
# Protocol: (§1)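 TESEC Mtb Alr E. coli, or the Alr+ wild-type control, in 384-well plates with Prestwick library compounds at 0.1 mM and 1% DMSO, across arabinose induction levels of 1E3 to 1E7 nM. Growth is read as OD600 after 10 h at 37 °C in triplicate biological replicates.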
# E. coli TESEC Mtb Alr [2] = settings: compound 0.1 mM
# Protocol: as §1
# E. coli TESEC Mtb Asd = settings: compound 0.1 mM
# Protocol: (§2)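 TESEC E. coli strains in which the native enzyme is deleted and replaced by arabinose-inducible Mtb Asd, DapB, CysH or TrpD, each grown in its selective medium. Strains were screened against the Prestwick library at 0.1 mM and 1% DMSO in 384-well format at low and high arabinose induction. Growth is read as OD600 after 10 h in triplicate.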
# E. coli TESEC Mtb DapB = settings: compound 0.1 mM
# Protocol: as §2
# [3] = tested on: E. coli TESEC Alr+ wild-type control; settings: compound 0.1 mM; raw OD600 reference: median of DMSO wells 0.49, cell-free background 0.052
# Protocol: (§3)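 TESEC Mtb Alr E. coli (ΔaraC ΔtolC ΔentC Δalr ΔdadX, arabinose-inducible Mtb Alr) or the Alr+ wild-type control strain, grown in defined M9-fructose medium without D-alanine in 96-well plates with Prestwick library compounds at 0.1 mM and 1% DMSO. Low Alr induction is 0.1 µM arabinose and high induction is 10 mM arabinose.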
# E. coli TESEC Mtb Alr [4] = settings: compound 0.1 mM; remark: listed apart in the source
# Protocol: as §3
# [5] = arabinose 1000 nM, raw OD600 reference: median of DMSO wells 0.294, cell-free background 0.041
# [6] = arabinose 10000 nM, raw OD600 reference: median of DMSO wells 0.264, cell-free background 0.041
# [7] = arabinose 100000 nM, raw OD600 reference: median of DMSO wells 0.201, cell-free background 0.041
# [8] = arabinose 1000000 nM, raw OD600 reference: median of DMSO wells 0.193, cell-free background 0.041
# [9] = arabinose 10000000 nM, raw OD600 reference: median of DMSO wells 0.146, cell-free background 0.041
# [10] = arabinose induction (level): High, raw OD600 reference: median of DMSO wells 0.331, cell-free background 0.041
# [11] = arabinose induction (level): Low, raw OD600 reference: median of DMSO wells 0.417, cell-free background 0.041
# [12] = arabinose induction (level): High, raw OD600 reference: median of DMSO wells […], cell-free background 0.041
# [13] = arabinose induction (level): Low, raw OD600 reference: median of DMSO wells 0.227, cell-free background 0.041
# [14] = arabinose 100 nM, raw OD600 reference: median of DMSO wells 0.413, cell-free background 0.052
# [15] = arabinose 10000000 nM, raw OD600 reference: median of DMSO wells […], cell-free background 0.052
SMILES,growth [1],growth (E. coli TESEC Mtb Alr [2]; [5]),growth (E. coli TESEC Mtb Alr [2]; [6]),growth (E. coli TESEC Mtb Alr [2]; [7]),growth (E. coli TESEC Mtb Alr [2]; [8]),growth (E. coli TESEC Mtb Alr [2]; [9]),growth (E. coli TESEC Mtb Asd; [10]),growth (E. coli TESEC Mtb Asd; [11]),growth (E. coli TESEC Mtb DapB; [12]),growth (E. coli TESEC Mtb DapB; [13]),growth [3],growth (E. coli TESEC Mtb Alr [4]; [14]),growth (E. coli TESEC Mtb Alr [4]; [15])
CC(C)NC[C@H](O)COc1cccc2ccccc12 [(S)-propranolol hydrochloride],0.202 ± 0.0096,0.263 ± 0.011,0.295 ± 0.0058,0.18 ± 0.016,0.191 ± 0.014,0.149 ± 0.0089,0.279 ± 0.071,0.308 ± 0.043,0.173 ± 0.025,0.231 ± 0.051,0.497 ± 0.031,0.424 ± 0.0079,0.332 ± 0.016
CC(C)(C)CC(C)(C)c1ccc(OCOCCOCCO)c(Cc2cc(C(C)(C)CC(C)(C)C)cc(Cc3cc(C(C)(C)CC(C)(C)C)ccc3OCOCCOCCO)c2OCOCCOCCO)c1 [Tyloxapol],0.341 ± 0.018,0.323 ± 0.0088,0.256 ± 0.0056,0.455 ± 0.027,0.171 ± 0.0031,0.261 ± 0.032,0.475 ± 0.018,0.509 ± 0.0063,0.217 ± 0.018,0.261 ± 0.033,0.4593 ± 0.0043,0.418 ± 0.016,0.4093 ± 0.0033
COCC(=O)Nc1c(I)c(C(=O)NCC(O)CO)c(I)c(C(=O)N(C)CC(O)CO)c1I (centres undefined) [Iopromide],0.259 ± 0.016,0.329 ± 0.021,0.289 ± 0.014,0.237 ± 0.0091,0.188 ± 0.0057,0.156 ± 0.013,0.491 ± 0.0086,0.464 ± 0.028,0.213 ± 0.022,0.257 ± 0.043,0.464 ± 0.037,0.401 ± 0.019,0.349 ± 0.018
Oc1ccc(OCc2ccccc2)cc1 [Monobenzone],0.176 ± 0.0053,0.213 ± 0.017,0.249 ± 0.011,0.169 ± 0.004,0.134 ± 0.0036,0.161 ± 0.0038,0.314 ± 0.099,0.325 ± 0.025,0.2 ± 0.0057,0.21 ± 0.017,0.477 ± 0.012,0.395 ± 0.019,0.304 ± 0.018
CNCC(O)c1ccc(O)c(O)c1 (centres undefined) [Racepinephrine HCl],0.243 ± 0.0062,0.302 ± 0.0045,0.291 ± 0.0096,0.199 ± 0.0083,0.186 ± 0.0042,0.155 ± 0.0036,0.27 ± 0.052,0.44 ± 0.018,0.193 ± 0.0072,0.273 ± 0.06,0.605 ± 0.029,0.4177 ± 0.0019,0.288 ± 0.015
CNCC[C@@H](Oc1ccccc1C)c1ccccc1 [Tomoxetine hydrochloride],0.216 ± 0.0098,0.254 ± 0.0027,0.272 ± 0.0044,0.211 ± 0.019,0.139 ± 0.0019,0.173 ± 0.0034,0.205 ± 0.024,0.294 ± 0.021,0.18 ± 0.0036,0.263 ± 0.047,0.441 ± 0.016,0.407 ± 0.0067,0.326 ± 0.018
CO[C@H]1C[C@H](O[C@H]2[C@H](C)[C@@H](O[C@@H]3O[C@H](C)C[C@H](N(C)C)[C@H]3OC(C)=O)[C@@H](C)C[C@@]3(CO3)C(=O)[C@H](C)[C@@H](OC(C)=O)[C@@H](C)[C@@H](C)OC(=O)[C@@H]2C)O[C@@H](C)[C@@H]1OC(C)=O [Troleandomycin],0.0738 ± 0.00081,0.0647 ± 0.0085,0.0495 ± 0.0021,0.0702 ± 0.0019,0.04923 ± 0.00025,0.0672 ± 0.00087,0.15 ± 0.012,0.145 ± 0.0075,0.165 ± 0.0054,0.156 ± 0.0093,0.0617 ± 0.0015,0.112 ± 0.02,0.0707 ± 0.017
OC(CCN1CCCC1)(c1ccccc1)C1CCCCC1 (centres undefined) [Procyclidine hydrochloride],0.206 ± 0.018,0.297 ± 0.018,0.266 ± 0.0065,0.194 ± 0.011,0.163 ± 0.0092,0.148 ± 0.0059,0.314 ± 0.14,0.473 ± 0.055,0.177 ± 0.026,0.245 ± 0.033,0.573 ± 0.041,0.412 ± 0.009,0.317 ± 0.0092
CC(=O)NS(=O)(=O)c1ccc(N)cc1 [Sulfacetamide sodic hydrate],0.265 ± 0.006,0.313 ± 0.029,0.261 ± 0.0078,0.237 ± 0.011,0.187 ± 0.02,0.151 ± 0.0041,0.375 ± 0.022,0.407 ± 0.063,0.188 ± 0.0037,0.232 ± 0.048,0.486 ± 0.053,0.406 ± 0.013,0.353 ± 0.018
CN(C/C=C/c1ccccc1)Cc1cccc2ccccc12 [Naftifine hydrochloride],0.0432 ± 0.0006,0.0444 ± 0.001,0.04317 ± 0.00021,0.045 ± 0.0005,0.0437 ± 0.0015,0.0527 ± 0.00066,0.269 ± 0.035,0.313 ± 0.069,0.125 ± 0.008,0.133 ± 0.0053,0.374 ± 0.0058,0.266 ± 0.14,0.052 ± 0.0013
CCN(CC)CC#CCOC(=O)C(O)(c1ccccc1)C1CCCCC1 (centres undefined) [Oxybutynin chloride],0.148 ± 0.0035,0.13 ± 0.067,0.167 ± 0.004,0.131 ± 0.072,0.0668 ± 0.00052,0.117 ± 0.0015,0.137 ± 0.017,0.191 ± 0.033,0.159 ± 0.0078,0.172 ± 0.034,0.41 ± 0.043,0.398 ± 0.031,0.145 ± 0.025
CCC(=O)OCC(=O)[C@@]1(OC(=O)CC)[C@@H](C)C[C@H]2[C@@H]3CCC4=CC(=O)C=C[C@]4(C)[C@@]3(Cl)[C@@H](O)C[C@@]21C [Beclomethasone dipropionate],0.216 ± 0.0072,0.31 ± 0.028,0.28 ± 0.018,0.179 ± 0.013,0.12 ± 0.013,0.167 ± 0.0041,0.246 ± 0.032,0.3 ± 0.031,0.22 ± 0.0053,0.248 ± 0.035,0.499 ± 0.027,0.442 ± 0.0072,0.247 ± 0.018
O=C1CCc2cc(OCCCCc3nnnn3C3CCCCC3)ccc2N1 [Cilostazol],0.148 ± 0.028,0.194 ± 0.027,0.1826 ± 0.00091,0.125 ± 0.0036,0.0688 ± 0.0017,0.123 ± 0.0057,0.225 ± 0.051,0.285 ± 0.033,0.16 ± 0.013,0.181 ± 0.0043,0.461 ± 0.015,0.411 ± 0.0062,0.145 ± 0.015
